Unmarked numbers belong to inactive results. Results filed as inconclusive are left out. Where a call stands in place of a potency, no number is given. The source made the active and inactive calls. Unless noted, calls follow the shape of the dose curve; as a rule, active = well fitted curve in the direction sought with a large enough effect in the repeat runs; inconclusive = weak or mixed curves; inactive = no such curve, though single readings can be large; an effect the other way counts as inactive or inconclusive.
Experiments:
[1] = qHTS assay to identify small molecule agonists of the hypoxia (HIF-1) signaling pathway - cell viability counter screen (AID 1224844; calls by dose curve; also: nearly all actives have a fitted effect of over 50% in size; also: potency is read from the fitted curve at half-maximal effect)
In short: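 Cells (HRE-bla ME-180, 2,000 per well) sat 5 hrs at 37C, got compound for 17 hrs, were read for CCF4-AM FRET, and were finally lysed with CellTiter-Glo for a 30 min room-temperature luminescence read.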

[2] = qHTS assay to identify small molecule agonists of H2AX (AID 1224845; active = well fitted activation curve with a large enough effect in the signal ratio in the repeat runs, not every such curve was filed as active; the % refers to the signal ratio)
In short: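 Wild-type CHO-K1 cells, plated overnight, exposed 3hr at 37C to 15 concentrations (0.76% DMSO final). Lysed, then HTRF anti-pH2AX (S139) cryptate and anti-H2AX-d2 antibodies, 24 hr room temperature; 665/620 nm emission read.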

[3] = qHTS assay to identify small molecule agonists of the hypoxia (HIF-1) signaling pathway (AID 1224846; active = well fitted activation curve with a large enough effect in the signal ratio in the repeat runs, not every such curve was filed as active; the % refers to the signal ratio)
In short: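 A low-serum medium (0.5% dialyzed FBS) holding 2,000 HRE-bla ME-180 cells per well is preincubated for 5 hrs, dosed with compounds by pintool, and kept a further 17 hrs at 37C, 5% CO2 before CCF4-AM FRET detection of beta-lactamase.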

[4] = qHTS assay to identify small molecule agonists of H2AX - cell viability counter screen (AID 1224847; calls by dose curve; also: top concentration of the series differs between compounds; nearly all actives have a fitted effect of over 30% in size)
In short: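 For this counter screen, overnight-attached CHO-K1 cells received test compounds (15 concentrations, 0.76% DMSO final); 3 hr later at 37C, CellTiter-Glo reagent was added and luminescence recorded after 30 min at room temperature.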

[5] = qHTS RealTime-Glo MT Cell Viability Assay in HepG2 cells - 24 hour (AID 1224867); also: nearly all actives have a fitted effect of over 50% in size
In short: (§1)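 Compound treatment began 5 h after plating HepG2 cells (600/well) with NanoLuc luciferase and prosubstrate. Plates stayed at 37 C for 40 h; luminescence was captured at six time points, 0 h through 40 h.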

[6] = A CellTox Green Cytotoxicity Assay to monitor cytotoxicity in HEK293 cells - 0 hour (AID 1224869); also: nearly all actives have a fitted effect of over 50% in size
In short: (§2)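 Fluorescence intensity, read at 0, 8, 16, 24, 32 and 40 h of compound treatment, reflected dye binding to DNA of dead HEK293 cells; compounds (23 nL, DMSO) were added 5 h after plating cells with reagent.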

[7] = qHTS RealTime-Glo MT Cell Viability Assay in HepG2 cells - 40 hour (AID 1224870); also: nearly all actives have a fitted effect of over 50% in size
In short: (§3)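 HepG2 cells (600/well) mixed with RealTime-Glo MT reagent, settled 5 h at 37 C/5% CO2 before compound addition. Nonlytic NanoLuc luminescence from viable-cell prosubstrate reduction read repeatedly during 40 h treatment at 37 C.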

[8] = A CellTox Green Cytotoxicity Assay to monitor cytotoxicity in HEK293 cells - 40 hour (AID 1224871); also: nearly all actives have a fitted effect of over 45% in size
In short: as §2

[9] = qHTS RealTime-Glo MT Cell Viability Assay in HEK293 cells - 16 hour (AID 1224872)
In short: (§4)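 Quantitative high-throughput screen of the Tox21 10K library in HEK293: cells and RealTime-Glo reagents plated together, compound added at 5 h, luminescence monitored through 40 h at 37 C.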

[10] = qHTS RealTime-Glo MT Cell Viability Assay in HepG2 cells - 8 hour (AID 1224873); also: nearly all actives have a fitted effect of over 55% in size
In short: as §3

[11] = A CellTox Green Cytotoxicity Assay to monitor cytotoxicity in HEK293 cells - 24 hour (AID 1224875); also: nearly all actives have a fitted effect of over 45% in size
In short: as §2

[12] = A CellTox Green Cytotoxicity Assay to monitor cytotoxicity in HepG2 cells - 16 hour (AID 1224876); also: nearly all actives have a fitted effect of over 45% in size
In short: (§5)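 Using 1536-well format, dye-containing HepG2 suspension was seeded, allowed 5 h at 37 C/5% CO2, dosed by pintool with compounds, positive and negative controls, and imaged for fluorescence across 40 h.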

[13] = qHTS RealTime-Glo MT Cell Viability Assay in HepG2 cells - 32 hour (AID 1224877); also: nearly all actives have a fitted effect of over 55% in size
In short: as §1

[14] = A CellTox Green Cytotoxicity Assay to monitor cytotoxicity in HepG2 cells - 24 hour (AID 1224878); also: nearly all actives have a fitted effect of over 45% in size
In short: as §5

[15] = A CellTox Green Cytotoxicity Assay to monitor cytotoxicity in HepG2 cells - 40 hour (AID 1224879); also: nearly all actives have a fitted effect of over 40% in size
In short: as §5

[16] = qHTS RealTime-Glo MT Cell Viability Assay in HEK293 cells - 32 hour (AID 1224868)
In short: as §4

[17] = qHTS RealTime-Glo MT Cell Viability Assay in HEK293 cells - 40 hour (AID 1224874); conditions: RealTime-Glo luminescence; max response: active compounds read low; also: nearly all actives have a fitted effect of over 50% in size
In short: (§6)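 Viable HEK293 cells reduce a cell-permeant prosubstrate; the product diffuses out and is consumed by NanoLuc in the medium to give light. Compounds went in after a 5 h incubation and plates were read over the treatment course.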

[18] = qHTS RealTime-Glo MT Cell Viability Assay in HEK293 cells - 0 hour (AID 1224880)
In short: as §6

[19] = qHTS assay to identify small molecule agonists of the estrogen related receptor (ERR) signaling pathway from Tox21 library (AID 1224849; calls by dose curve; also: nearly all actives have a fitted effect of over 15% in size); conditions: ERR reporter cell line, ONE-Glo luciferase, 18 h; at 92.4 µM (top of the series) unless noted
In short: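 Screening used an NTP-provided ERR luciferase cell line. Compounds in DMSO were added 6 h after seeding and left 18 h at 37 C before a 30 min ONE-Glo step and luminescence reading.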

[20] = qHTS assay to identify small molecule antagonists of the estrogen related receptor (ERR) signaling pathway from Tox21 library (AID 1224848); also: nearly all actives have a fitted effect of over 50% in size
In short: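 ERR reporter cell line (from NTP) seeded 2,000 cells/well, rested 6 h at 37 C/5% CO2, then pin-dosed with compounds in DMSO. After 18 h at 37 C, ONE-Glo added; luminescence read after 30 min at room temperature.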

**Q.** With CN as the compound, how does the Potency [1] read?
**A.** Its Potency is “inactive”.

**Q.** And the Potency [2]?
**A.** The Potency was “inactive”.

**Q.** What about the Potency [3] of the same compound?
**A.** The Potency was “inactive”.

**Q.** What about the Potency [4] of the same compound?
**A.** Its Potency is “inactive”.

**Q.** And the Potency [5]?
**A.** Its Potency is “inactive”.

**Q.** What about the Potency [6] of the same compound?
**A.** The Potency was “inactive”.

**Q.** And the Potency [7]?
**A.** The Potency was “inactive”.

**Q.** And the Potency [8]?
**A.** Its Potency is “inactive”.

**Q.** What about the Potency [9] of the same compound?
**A.** Its Potency is “inactive”.

**Q.** What about the Potency [10] of the same compound?
**A.** Its Potency is “inactive”.

**Q.** What about the Potency [11] of the same compound?
**A.** Its Potency is “inactive”.

**Q.** What about the Potency [12] of the same compound?
**A.** The Potency was “inactive”.

**Q.** And the Potency [13]?
**A.** The Potency was “inactive”.

**Q.** And the Potency [14]?
**A.** The Potency was “inactive”.

**Q.** What about the Potency [15] of the same compound?
**A.** Its Potency is “inactive”.

**Q.** With CC[N+]1(CC)CCC(OC(=O)C(O)(c2ccccc2)c2ccccc2)C1 (configuration not stated) as the compound, how does the Potency [1] read?
**A.** The Potency was “inactive”.

**Q.** And the Potency [2]?
**A.** Its Potency is “inactive”.

**Q.** And the Potency [3]?
**A.** Its Potency is “inactive”.

**Q.** And the Potency [4]?
**A.** The Potency was “inactive”.

**Q.** And the Potency [5]?
**A.** The Potency was “inactive”.

**Q.** What about the Potency [16] of the same compound?
**A.** The Potency was “inactive”.

**Q.** And the Potency [6]?
**A.** The Potency was “inactive”.

**Q.** And the Potency [7]?
**A.** Its Potency is “inactive”.

**Q.** And the Potency [8]?
**A.** Its Potency is “inactive”.

**Q.** And the Potency [9]?
**A.** The Potency was “inactive”.

**Q.** And the Potency [10]?
**A.** Its Potency is “inactive”.

**Q.** What about the max response [17] of the same compound?
**A.** Its max response is 2.71%.

**Q.** What about the Potency [11] of the same compound?
**A.** Its Potency is “inactive”.

**Q.** What about the Potency [13] of the same compound?
**A.** The Potency was “inactive”.

**Q.** What about the Potency [14] of the same compound?
**A.** The Potency was “inactive”.

**Q.** And the Potency [15]?
**A.** The Potency was “inactive”.

**Q.** And the Potency [18]?
**A.** The Potency was “inactive”.

**Q.** With CCN(CC)C(=O)N[C@@H]1C=C2c3cccc4[nH]cc(c34)C[C@@H]2N(C)C1 as the compound, how does the Potency [1] read?
**A.** The Potency was “inactive”.

**Q.** What about the Potency [2] of the same compound?
**A.** The Potency was “inactive”.

**Q.** And the Potency [3]?
**A.** Its Potency is “inactive”.

**Q.** What about the Potency [4] of the same compound?
**A.** Its Potency is “inactive”.

**Q.** What about the Potency [5] of the same compound?
**A.** The Potency was “inactive”.

**Q.** What about the Potency [16] of the same compound?
**A.** The Potency was “inactive”.

**Q.** And the Potency [6]?
**A.** Its Potency is “inactive”.

**Q.** And the Potency [7]?
**A.** Its Potency is “inactive”.

**Q.** And the Potency [8]?
**A.** Its Potency is “inactive”.

**Q.** What about the Potency [9] of the same compound?
**A.** The Potency was “inactive”.

**Q.** And the Potency [10]?
**A.** Its Potency is “inactive”.

**Q.** And the max response [17]?
**A.** Its max response is -0.723%.

**Q.** What about the Potency [11] of the same compound?
**A.** Its Potency is “inactive”.

**Q.** What about the Potency [12] of the same compound?
**A.** The Potency was “inactive”.

**Q.** What about the Potency [13] of the same compound?
**A.** The Potency was “inactive”.

**Q.** And the Potency [15]?
**A.** The Potency was “inactive”.

**Q.** And the Potency [18]?
**A.** Its Potency is “inactive”.

**Q.** Which results are given for Cc1c([N+](=O)[O-])c(C)c([N+](=O)[O-])c(C(C)(C)C)c1[N+](=O)[O-]?
**A.** Potency [1]: 24.5 µM (active); Potency [2]: inactive; Potency [3]: inactive; activity change, positive = activation [19]: -4.01%; Potency [5]: inactive; Potency [16]: inactive; Potency [6]: inactive; Potency [7]: inactive; Potency [8]: inactive; Potency [9]: inactive; Potency [10]: inactive; max response [17]: -20%; Potency [11]: inactive; Potency [12]: inactive; Potency [13]: inactive; Potency [14]: inactive; Potency [15]: inactive; Potency [18]: inactive

**Q.** Which results are given for CC(C)=CCN1CC[C@@]2(C)c3cc(O)ccc3C[C@@H]1[C@@H]2C?
**A.** Potency [1]: inactive; Potency [2]: inactive; Potency [3]: inactive; Potency [4]: inactive; Potency [5]: inactive; Potency [6]: inactive; Potency [7]: inactive; Potency [8]: inactive; Potency [10]: inactive; Potency [11]: inactive; Potency [12]: inactive; Potency [13]: inactive; Potency [14]: inactive; Potency [18]: inactive

**Q.** Which Potency [1] does the source give for COCCC#N here?
**A.** The Potency was “inactive”.

**Q.** What about the Potency [2] of the same compound?
**A.** The Potency was “inactive”.

**Q.** What about the Potency [3] of the same compound?
**A.** The Potency was “inactive”.

**Q.** And the Potency [5]?
**A.** Its Potency is “inactive”.

**Q.** What about the Potency [16] of the same compound?
**A.** Its Potency is “inactive”.

**Q.** What about the Potency [6] of the same compound?
**A.** Its Potency is “inactive”.

**Q.** And the Potency [7]?
**A.** Its Potency is “inactive”.

**Q.** What about the Potency [8] of the same compound?
**A.** The Potency was “inactive”.

**Q.** And the Potency [9]?
**A.** The Potency was “inactive”.

**Q.** And the Potency [10]?
**A.** The Potency was “inactive”.

**Q.** What about the max response [17] of the same compound?
**A.** The max response was 7.47%.

**Q.** And the Potency [11]?
**A.** The Potency was “inactive”.

**Q.** What about the Potency [13] of the same compound?
**A.** Its Potency is “inactive”.

**Q.** What about the Potency [14] of the same compound?
**A.** Its Potency is “inactive”.

**Q.** What about the Potency [15] of the same compound?
**A.** The Potency was “inactive”.

**Q.** With Oc1ccc(Cl)c(Cl)c1 as the compound, how does the Potency [1] read?
**A.** Its Potency is “inactive”.

**Q.** And the Potency [2]?
**A.** The Potency was “inactive”.

**Q.** And the Potency [3]?
**A.** The Potency was “inactive”.

**Q.** And the Potency [20]?
**A.** Its Potency is “inactive”.

**Q.** And the activity change, positive = activation [19]?
**A.** Its activity change, positive = activation is -11.7%.

**Q.** And the Potency [5]?
**A.** The Potency was “inactive”.

**Q.** And the Potency [6]?
**A.** Its Potency is “inactive”.

**Q.** And the Potency [7]?
**A.** The Potency was “inactive”.

**Q.** And the Potency [8]?
**A.** Its Potency is “inactive”.

**Q.** And the Potency [9]?
**A.** The Potency was “inactive”.

**Q.** And the Potency [10]?
**A.** The Potency was “inactive”.

**Q.** What about the max response [17] of the same compound?
**A.** Its max response is -18.2%.

**Q.** And the Potency [11]?
**A.** The Potency was “inactive”.

**Q.** And the Potency [12]?
**A.** Its Potency is “inactive”.

**Q.** What about the Potency [13] of the same compound?
**A.** Its Potency is “inactive”.

**Q.** And the Potency [15]?
**A.** The Potency was “inactive”.

From PubChem BioAssay (Tox21)
